From PubChem BioAssay (EPA / NIEHS)
Values joined by “and” are separate entries in the source; they are usually repeats but may differ in a detail not shown here. Equal entries are not always repeated. Active and inactive are the calls of the source. Rule for the calls: active = hit-call score of the fitted dose curve at least 0.9, where 1 is the maximum; inactive = score below 0.9.

Read-out: Collagen III, COL3A1 (gene 1281)
Experiment: BSK_MyoF_CollagenIII: BioMAP Diversity Plus: MyoF Assay for Collagen III Biomarker Activity (AID 2284239)
Settings: primary human lung fibroblasts
Summary of the method: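 Primary human lung fibroblasts (BioMAP MyoF system) exposed 24 h. Collagen III measured by ELISA; positive-direction fit relative to DMSO.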

Row | SMILES | AC50 | outcome
1 | Oc1c(Cl)c(Cl)c(Cl)c(Cl)c1Cl | 4.07 µM (active) | 
2 | O=S(=O)(O)C(F)(F)C(F)(F)C(F)(F)C(F)(F)F |  | inactive
3 | O=C(O)C(F)(F)C(F)(F)C(F)(F)C(F)(F)C(F)(F)C(F)(F)C(F)(F)C(F)(F)F | 46.8 µM (active) and 47.6 µM (active) | 
4 | O=C(O)C(F)(F)C(F)(F)C(F)(F)C(F)(F)C(F)(F)F |  | inactive
5 | O=C(O)C(F)(F)C(F)(F)C(F)(F)C(F)(F)C(F)(F)C(F)(F)C(F)(F)C(F)(F)C(F)(F)F | 26.2 µM (active) and 19.1 µM (active) | 
6 | NS(=O)(=O)C(F)(F)C(F)(F)C(F)(F)C(F)(F)C(F)(F)C(F)(F)C(F)(F)C(F)(F)F | 26.2 µM (active) and 28.7 µM (active) | 
7 | O=S(=O)(O)C(F)(F)C(F)(F)C(F)(F)C(F)(F)C(F)(F)C(F)(F)F |  | inactive
8 | Sc1ccccc1 |  | inactive
